Shown are actives, neighbours in structure and some others; about 4.6% of the full set was active somewhere.
D1 ag = agonists of human D1 dopamine receptor. HEK293 T-REx D1 cells, calcium flux, agonist mode. activation, % at 2 µM. actives 1% (n = 360,000). AID 504660; also: 0% is about no effect
Target sequence (P21728 whole entry, looked up): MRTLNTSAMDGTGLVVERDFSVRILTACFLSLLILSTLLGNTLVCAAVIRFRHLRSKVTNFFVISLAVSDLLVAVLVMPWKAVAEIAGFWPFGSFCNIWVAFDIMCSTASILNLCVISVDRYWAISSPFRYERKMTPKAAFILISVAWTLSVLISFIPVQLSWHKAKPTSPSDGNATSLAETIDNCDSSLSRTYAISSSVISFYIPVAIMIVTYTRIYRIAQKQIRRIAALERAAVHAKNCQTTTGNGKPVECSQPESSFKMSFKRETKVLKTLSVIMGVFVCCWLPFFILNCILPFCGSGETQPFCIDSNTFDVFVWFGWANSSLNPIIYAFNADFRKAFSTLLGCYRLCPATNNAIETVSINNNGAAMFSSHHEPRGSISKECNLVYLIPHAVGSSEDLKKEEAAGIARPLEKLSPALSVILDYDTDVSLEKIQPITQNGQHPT
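Agonism was scored from calcium flux recorded over 180 s (1 read/s) after pintool compound addition, following a 10-cycle baseline. Cells were inducible force-coupled HEK293 TREx D1, plated overnight at 30 C and loaded with no-wash calcium dye.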
D1 antagonist = blocks dopamine activation of the human D1 receptor. P21728. HEK293 TREx D1 cells, calcium flux, dopamine EC80; active compounds read low. activity change, negative = inhibition, % at 10 µM. actives 3.2% (n = 360,000); in the data active = activity change below about -30%; also: % is scaled to controls: 0 for no effect and ±100 for the full control effect
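Inducible Hek293 Trex D1 cells (tetracycline, overnight, 30 C). Calcium dye 30–90 min RT. Antagonist mode: EC80 dopamine added after 180 s compound read.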
TRHR ag = agonists of human TRH receptor; TRHR cells, calcium flux fluo-8, FDSS agonist mode; actives 0.18% (n = 360,000); P34981; activation, % at 2 µM; AID 493084; also: 0% is about no effect
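TRHR-expressing cells loaded with fluo-8 calcium dye; 23 nL library compound pin-transferred, kinetic FDSS fluorescence (Ex 480/Em 530) recorded about 180 s for agonist-induced calcium release, before a 10 nM TRH EC20 addition for potentiator mode.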
D1 potentiator = human D1 dopamine receptor positive modulation | HEK293 TREx D1 cells, calcium flux, dopamine EC20 potentiation | actives 0.036% (n = 360,000) | potentiation, % at 10 µM | P21728; in the data active = potentiation above about 30%; also: 0% is about no effect
TRHR enhancer = TRH receptor (human) allosteric enhancement; actives 0.66% (n = 360,000); P34981; AID 493056; enhancement, % at 2 µM; TRHR cells, fluo-8 calcium fluorescence, EC20 TRH enhancement; in the data active = enhancement above about 30%; also: 0% is about no effect
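TRHR-expressing cells loaded with fluo-8 calcium dye were read kinetically (ex 480/em 530) during compound addition, then stimulated with an EC20 of TRH (10 nM final). Enhancement of the Gq-mediated intracellular calcium response was scored.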
Starred values were filed as active, the others as inactive; / = no result shown. Rule as the data show it, unless noted: active = activation above about 30%; inactive = the rest.

SMILES | D1 ag | D1 antagonist | TRHR ag | D1 potentiator | TRHR enhancer
Cc1ccc(C(=O)NC(=S)N(C)C2CCCCC2)cc1 | 0 | -41* | 0 | 9 | -1
CC(C)(C)c1ccc2c(c1)OC(C(=O)N/N=C\c1ccc[nH]1)CO2 (configuration not stated) | 2 | 0 | 0 | -2 | 12
COc1ccc(Cn2c(N)c(C#N)c3nc4ccccc4nc32)cc1 | 13 | 0 | 0 | -1 | -3
Cc1ccc(Cc2c(C)nc3nc(SCC(=O)NC4CCC(C)CC4)nn3c2C)cc1 (configuration not stated) | -1 | -3 | -1 | -1 | -4
O=C(NCCS(=O)(=O)c1ccc(Br)cc1)c1ccc(Cl)cc1Cl | 1 | -39* | -1 | -8 | -1
COc1ccc(CNC(=O)Cc2c(C)c3c(O)cc(C)cc3oc2=O)cc1 | 2 | 2 | 0 | -1 | 1
Cc1ccc(C(C)NC(=S)NCc2ccc(F)cc2)cc1C (configuration not stated) | 8 | -31* | 0 | -6 | -5
CN(c1ccc(C(=O)Nc2ccccc2Sc2ccccc2)cc1)S(C)(=O)=O | 17 | -40* | 2 | -3 | 1
CCOc1ccccc1NC(=O)C(C)N(c1ccccc1)S(C)(=O)=O (configuration not stated) | -2 | 5 | -2 | -3 | 9
Cc1cc2c(s1)c1cnn(Cc3cccc([N+](=O)[O-])c3)c(=O)c1n2C | 9 | -5 | 0 | 6 | 6
O=C(Nc1ccc(F)c(Cl)c1)C1CC(=O)N(Cc2ccco2)C1 (configuration not stated) | 2 | -43* | 0 | 10 | 5
Cc1ccc(S(=O)(=O)N(Cc2ccccc2)c2ccccc2C(=O)NCc2cccnc2)cc1 | 3 | -38* | -1 | -6 | 2
CC(C)c1ccccc1OCCCCCNCCO | 93* | -8 | -2 | -8 | -5
COc1ccc(CC(=O)NC(=S)Nc2ccc(S(=O)(=O)NC(C)(C)C)cc2)cc1 | 16 | -2 | 4 | 7 | 4
Cc1ccc(S(=O)(=O)N2[C@@H](c3cccc(Cl)c3)C(C(=O)O)=CC[C@H]2c2ccc(C(C)C)cc2)cc1 | 7 | -35* | 0 | -12 | -6
COc1cccc(NC(=O)c2oc3ccccc3c2NC(=O)c2ccccc2C)c1 | 5 | -3 | 1 | -2 | -5
O=C(N/N=C/c1cccc(F)c1)c1c(O)c2c([nH]c1=O)CCCC2 | 1 | -50* | 1 | -5 | 2
CC(C)CCn1c(=O)c2sccc2n2c(CCCC(=O)N3CCC(N4CCCCC4)CC3)nnc12 | 0 | -45* | 0 | -6 | 1
Cc1cn(C)c(CC(=O)NCc2ccc(F)cc2)c1C(=O)O | 3 | 27 | 0 | -3 | 4
CCCCNc1nc2c(S(=O)(=O)c3ccc(C)c(C)c3)nnn2c2ccsc12 | 1 | -77* | 1 | -8 | -21
Cc1cccc(NC(=O)C(=O)NCC(c2cccnc2)N2CCN(Cc3ccccc3)CC2)c1 (configuration not stated) | 1 | 10 | 0 | -3 | 1
C/C=C(/C)C(=O)Nc1cccc(C2=NOC3(C2)C[C@@H](C(N)=O)N(C(=O)CC)C3)c1 (some centres not stated) | 1 | -7 | 0 | -9 | -12
O=C(Cc1cccs1)Nc1ccc(Cl)c(S(=O)(=O)N2CCOCC2)c1 | 15 | -33* | 0 | 1 | -1
COc1cc(OC)c(-c2nc3cnccc3n2C)cc1OC | 1 | -7 | 0 | 3 | 18
CCc1ccc2oc(-c3cccc(NC(=O)COc4ccccc4Cl)c3)nc2c1 | -1 | 8 | 1 | -3 | 43*
SMILES | D1 ag | D1 antagonist | TRHR ag | D1 potentiator | TRHR enhancer
Cc1oc(C(C)(C)C)cc1C(=O)Nc1ccc2c(c1)OCO2 | 1 | -32* | 0 | -9 | 6
Fc1ccc(N2CCN(c3ncnc4nc[nH]c34)CC2)cc1 | 2 | -54* | 1 | -9 | 22
COC(=O)c1ccc(NC(=O)C(C)Sc2nc(=O)cc(N)n2CCc2ccccc2)cc1 (configuration not stated) | 1 | 8 | -2 | -4 | 0
COC(=O)c1scc(C)c1NC(=O)C1CCCCC1 | 2 | -44* | 0 | 4 | 0
Cc1ccc(NC(=O)CN(c2ccc(Cl)cc2)S(=O)(=O)c2cc([N+](=O)[O-])ccc2Cl)c(C)c1 | 0 | -56* | 0 | -15 | -6
Cc1csc2nc(COC(=O)c3ccc(F)cc3)cc(=O)n12 | 6 | -38* | 0 | -6 | -2
C/C(=N\NC(=O)c1nnn(-c2nonc2N)c1-c1ccc2c(c1)OCO2)c1ccccc1 | 34* | 10 | 1 | -2 | 7
CC(C)c1ccc(CNC(=O)CCc2ccccc2)cc1 | 2 | -7 | 0 | 4 | 8
O=S(=O)(/N=C(/Nc1ccccc1F)c1ccccc1)c1ccccc1 | 2 | 0 | 0 | -4 | -4
Cc1ccc(-n2c(SCc3nc(-c4ccccc4C)no3)nnc2-c2ccncc2)cc1C | 13 | -34* | -1 | -1 | 1
Cc1ccccc1OCc1nnc(SCc2cc(=O)c3cc(F)ccc3[nH]2)n1C | 2 | -15 | 0 | -3 | 7
C#CCNC(=O)c1ccc(OCc2ccccc2)cc1Cl | 10 | 1 | -1 | -1 | -2
C=CCc1cc(OC)ccc1OCC(O)CN1CCN(c2ccc(OC)cc2)CC1 (configuration not stated) | 6 | -7 | 0 | -3 | 6
COc1ccc(NC(=O)C(CC(C)C)NS(=O)(=O)c2ccc3c(c2)oc(=O)n3C)cc1Cl (configuration not stated) | 3 | 6 | 1 | 3 | -1
O=C(NCc1ccc2c(c1)CCN2C(=O)c1ccncc1)c1ccccc1Cl | 11 | -28 | 0 | -4 | -5
O=C(N/N=C/c1coc2ccccc2c1=O)c1ccccc1 | 1 | -44* | 0 | -7 | -1
CCC(CC)C(=O)N1CCN(Cc2nc3ccccc3c(=O)[nH]2)CC1 | 2 | -2 | -1 | -2 | 32*
Cc1cc(C)c(C(=O)Nc2ccc(S(=O)(=O)Nc3onc(C)c3C)cc2)c(C)c1 | -2 | -82* | 0 | -5 | -1
Cc1cc(-c2nnc(SCC(=O)c3ccc(Cl)cc3)o2)no1 | 9 | -33* | -1 | -6 | 4
Cc1ccc(Cl)cc1NC(=O)C(C)n1nc(-c2ccccc2)ccc1=O (configuration not stated) | 2 | 17 | 0 | 4 | -3
O=C(CCc1nnc(Cc2c[nH]c3ccccc23)o1)NCC1CC12CCCCC2 (configuration not stated) | 1 | 4 | 0 | -2 | -1
S=C(Nc1cccnc1)NC1CC2CCC1C2 (configuration not stated) | 18 | -34* | 3 | -3 | 5
COC1=CC(=Cc2c(N)n3nc(CC(=O)N4CCCCC4)sc3nc2=O)C=C(OC)C1=O | 62* | 9 | 138* | 1 | 22

Bioassay records (PubChem)
